For 8 molecules, growth results are on record in PubChem BioAssay (NCI).

Test systems include DU-145 prostate; K-562 leukemia; MALME-3M melanoma; MDA-MB-231 breast; RXF 393 renal; SF-268 CNS; SF-295 CNS; SF-539 CNS; UACC-257 melanoma; M14 melanoma; HCT-15 colon; HT29 colon; SNB-75 CNS; SNB-19 CNS; U251 CNS; PC-3 prostate; SK-MEL-5 melanoma; UACC-62 melanoma; LOX IMVI melanoma; SK-MEL-28 melanoma.
Test in all cases: NCI-60 one-dose screen, 48 h (100 = growth as untreated, 0 = no growth, -100 = all killed)
Settings in all cases: 10 µM

The panel holds about 83,000 compounds, 20% with a hit somewhere; the sample as a whole holds those more often.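 Interpretation: 100, growth as untreated; towards 0, rising growth inhibition; 0, no net growth; 0 to -100, cell death. Compounds scoring below 10 were considered active.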 A number with no mark means an inactive call. Calls of active or inactive are those of the source.

On to `Nc1ncc(-c2ccc(C(F)(F)F)cc2)c(NC2CCCCCC2)n1`, for which the growth with DU-145 prostate is 64.2%; in the test on K-562 leukemia, 16.2%; with MALME-3M melanoma it was -21.4% (active); in the test with MDA-MB-231 breast, 65.1%; in the test on RXF 393 renal, 50.3%; with SF-268 CNS, 56.1%. Moreover, the growth is -20.9% (active) in the test with SF-295 CNS; 65.2% in the test with SF-539 CNS; -13.5% (active) in the test with UACC-257 melanoma; 27.8% in the test on M14 melanoma; 73.7% in the test on HCT-15 colon; 31.5% in the test on HT29 colon. The growth is 57.8% with SNB-75 CNS; 49.9% in the test on SNB-19 CNS; 22.5% with U251 CNS; 12% with PC-3 prostate; 3.53% (active) in the test on SK-MEL-5 melanoma; 0.46% (active) in the test with UACC-62 melanoma. Moreover, the growth in the test with LOX IMVI melanoma is 48%; in the test with SK-MEL-28 melanoma, 33.7%.

On to `Cc1cnc(C=O)c2cccc([N+](=O)[O-])c12`, for which the growth in the test with DU-145 prostate is 92.3%; in the test with K-562 leukemia, 51.3%; with MALME-3M melanoma it was 81.1%; with MDA-MB-231 breast it was 93.4%; in the test with RXF 393 renal, 93.1%; in the test on SF-268 CNS, 88.5%. Also, the growth in the test with SF-295 CNS is 89.9%; with SF-539 CNS it was 90.1%; in the test with UACC-257 melanoma it was 107%; with M14 melanoma it was 95.9%; in the test with HCT-15 colon, 70.7%; in the test with HT29 colon it was 79.1%. In addition, the growth with SNB-75 CNS is 69.6%; in the test with SNB-19 CNS it was 99.2%; with U251 CNS it was 91.9%; in the test with PC-3 prostate it was 79.9%; in the test with SK-MEL-5 melanoma it was 95.5%; in the test on UACC-62 melanoma, 103%. The growth in the test on LOX IMVI melanoma was 72.1%; in the test on SK-MEL-28 melanoma, 111%.

For `N#Cc1c(-c2ccccc2)nc(SCC(=O)N2CCOCC2)[nH]c1=O`, the growth in the test with DU-145 prostate is 112%; with K-562 leukemia, 89.8%; with MALME-3M melanoma, 92.4%; in the test with MDA-MB-231 breast, 114%; in the test on RXF 393 renal, 117%; in the test with SF-268 CNS, 104%. Further, the growth is 97.1% in the test with SF-295 CNS; 97.1% with SF-539 CNS; 97% with UACC-257 melanoma; 100% with M14 melanoma; 103% in the test on HCT-15 colon; 106% in the test with HT29 colon. Besides, the growth in the test on SNB-75 CNS was 61.4%; with SNB-19 CNS, 111%; in the test on U251 CNS, 105%; in the test with PC-3 prostate, 98.1%; with SK-MEL-5 melanoma, 102%; in the test with UACC-62 melanoma it was 100%. Moreover, the growth in the test on LOX IMVI melanoma was 91.9%; with SK-MEL-28 melanoma, 114%.

Regarding `C[N+]1=C(/C=C/c2ccc(I)cc2)C(C)(C)c2ccccc21`, the growth in the test on DU-145 prostate was 104%; in the test on K-562 leukemia it was 109%; with MALME-3M melanoma, 86%; in the test with MDA-MB-231 breast, 67.1%; with RXF 393 renal it was 70.7%; in the test on SF-268 CNS, 89.9%. The growth with SF-295 CNS is 100%; with SF-539 CNS, 98.7%; with UACC-257 melanoma it was 104%; in the test on M14 melanoma, 91%; in the test on HCT-15 colon it was 86.6%; in the test on HT29 colon, 97.2%. The growth with SNB-75 CNS was 95.9%; in the test with SNB-19 CNS, 96.7%; in the test with U251 CNS it was 40.6%; with PC-3 prostate, 87.3%; with SK-MEL-5 melanoma it was 90.4%; in the test with UACC-62 melanoma, 95.3%. The growth is 38% with LOX IMVI melanoma and 84.7% with SK-MEL-28 melanoma.

In the case of `CC(C)OP(=O)(O)c1ncc(-c2ccc(C(F)(F)F)cc2)c(NC2CCCCCC2)n1`, the growth was 90.1% in the test on DU-145 prostate; 36.3% in the test with K-562 leukemia; 5.39% (active) with MALME-3M melanoma; 89.9% in the test with MDA-MB-231 breast; 90.1% in the test on RXF 393 renal; 75.6% in the test on SF-268 CNS. For the same molecule, the growth in the test on SF-295 CNS is 11.5%; in the test with SF-539 CNS it was 92.4%; in the test on UACC-257 melanoma it was 28.6%; in the test with M14 melanoma, 53.7%; in the test with HCT-15 colon, 95.4%; in the test on HT29 colon it was 47.5%. In addition, the growth in the test with SNB-75 CNS is 73%; in the test with SNB-19 CNS, 71.3%; in the test with U251 CNS, 30.4%; in the test with PC-3 prostate, 24.2%; in the test on SK-MEL-5 melanoma, 43%; in the test with UACC-62 melanoma, 31.6%. Also, the growth in the test with LOX IMVI melanoma was 64.6%; in the test with SK-MEL-28 melanoma, 51.4%.

In the case of `CNCCCNCCCN1C(=O)c2ccc3c4c(ccc(c24)C1=O)C(=O)N(CCCNCc1ccccc1OC)C3=O`, the growth with DU-145 prostate was -91.5% (active); in the test on K-562 leukemia, 4.42% (active); in the test on MALME-3M melanoma it was -89.7% (active); in the test on MDA-MB-231 breast, 7.69% (active); in the test on RXF 393 renal, -11.5% (active); with SF-268 CNS it was 4.85% (active). The growth with SF-295 CNS was 25.3%; in the test on SF-539 CNS it was 24.3%; with UACC-257 melanoma it was -80.7% (active); in the test with M14 melanoma it was 0.979% (active); in the test with HCT-15 colon it was 28%; with HT29 colon, -23.4% (active). Further, the growth is 15.9% in the test on SNB-75 CNS; 36.6% in the test on SNB-19 CNS; 6.5% (active) in the test on U251 CNS; 1.85% (active) in the test with PC-3 prostate; -94.2% (active) with SK-MEL-5 melanoma; -42.2% (active) in the test on UACC-62 melanoma. Also, the growth was -58.3% (active) with LOX IMVI melanoma and -48.2% (active) in the test on SK-MEL-28 melanoma.

Turning to `CCCCCCCOc1cccc(/C=C2/C(=O)N=C3SCCCN32)c1`, the growth in the test on DU-145 prostate was 55.7%; in the test with K-562 leukemia it was 37%; in the test on MALME-3M melanoma, 81.6%; with MDA-MB-231 breast, 65.8%; in the test on RXF 393 renal it was 83.7%; in the test on SF-268 CNS, 85%. Further, the growth is 75.1% in the test on SF-295 CNS; 92.7% in the test on SF-539 CNS; 68.4% with UACC-257 melanoma; 71% with M14 melanoma; 60.8% with HCT-15 colon; 63.9% with HT29 colon. Moreover, the growth in the test with SNB-75 CNS is 75.1%; in the test on SNB-19 CNS it was 63.4%; with U251 CNS it was 51%; in the test with PC-3 prostate, 70.4%; in the test with SK-MEL-5 melanoma, 63.7%; with UACC-62 melanoma it was 54.9%. Besides, the growth in the test on LOX IMVI melanoma was 44.9%; in the test on SK-MEL-28 melanoma, 82.3%.

`COc1cc(C2C=C(c3ccc(Cl)cc3)N=C3SC(C)=CN32)cc(OC)c1OC` (stereo not given): the growth with DU-145 prostate was 99.9%; in the test on K-562 leukemia, 91.1%; in the test on MALME-3M melanoma, 88.7%; in the test with MDA-MB-231 breast, 103%; in the test on RXF 393 renal, 92.6%; in the test on SF-268 CNS it was 104%. Also, the growth is 82.2% in the test with SF-295 CNS; 99.1% in the test with SF-539 CNS; 101% with UACC-257 melanoma; 95% in the test with M14 melanoma; 84.7% with HCT-15 colon; 79.1% with HT29 colon. Moreover, the growth with SNB-75 CNS was 81.8%; in the test with SNB-19 CNS, 91.5%; in the test on U251 CNS it was 85.1%; in the test on PC-3 prostate, 89.2%; with SK-MEL-5 melanoma, 91.9%; in the test with UACC-62 melanoma it was 85.5%. Further, the growth with LOX IMVI melanoma was 96.8%; in the test on SK-MEL-28 melanoma it was 105%.
